Results: PubChem BioAssay AID624464 (National Center for Advancing Translational Sciences (NCATS), 2012)
The whole screen tested about 360,000 compounds, of which about 810 (0.23%) were called active. Rule as the data show it: active = potentiation above about 50%; inconclusive = mostly about 30% to 49%; inactive = weaker than that. Shown is part of a subset that was picked to be rich in actives.

Biological target: D(2) dopamine receptor (Homo sapiens) (UniProt P14416)
Test: Beta-Arrestin HTS for Positive Allosteric Modulators of the Human D2 Dopamine Receptor: Potentiators
Conditions: DiscoveRx D2 beta-arrestin cells, luminescence, 90 min; active compounds read high; 100% = 57 uM dopamine signal
Description: There is great interest in identifying small molecule ligands for G-protein coupled receptors (GPCRs) as nearly 50% of all FDA-approved drugs target these important receptor proteins. […] Amongst the dopamine receptors (DARs), the D2 is arguably one of the most validated drug targets in neurology and psychiatry. For instance, all receptor-based antiparkinsonian drugs primarily work via stimulating the D2 DAR, whereas all FDA-approved antipsychotic agents are antagonists of this receptor. The D2 DAR is also therapeutically targeted in other disorders such as restless legs syndrome, tardive dyskinesia, Tourette's syndrome, and hyperprolactinemia.
To this end, a miniaturized qHTS screen was developed to be screened against the Molecular Libraries Small Molecule Repository (MLSMR). This assay seeks to identify potentiators against the D2 DAR.
NIH Molecular Libraries Probe Production Network [MLPCN]
NIH Chemical Genomics Center [NCGC]
PI Name: David Sibley, National Institutes of Neurological Disorders and Stroke
DiscoveRx D2 cells were thawed from frozen stock and seeded at 2,100 cells/ 3 uL/well media (DiscoveRx Plating Reagent 2) with MultiDrop Combi dispenser (Thermo Scientific, Logan, UT) onto white tissue culture treated 1536-well Aurora plates (Brooks Automation, Chelmsford, MA) and allowed to attach overnight at 37 deg C, 5% CO2. Next, 23 nL/well of compound solutions in DMSO were added with a pintool transfer (Kalypsis, San Diego, CA). As the positive control, 1 uL/well dopamine (EC100, 57 uM final concentration) diluted in buffer (HBSS + 10 mM HEPES + SMB + 0.1 %Tween-20) was dispensed to 1 column of each plate. EC20 (Dopamine at 50 nM final concentration) was dispensed to the rest of the plate except columns 1 &2 which were used as negative control (EC=0, buffer only), 1 uL/well as well. The cells were stimulated by compounds and dopamine for 90 minutes at 37 deg C, 5% CO2, after which 1.5 uL/well of DiscoveRx detection reagent was added with BioRAPTR FRD dispenser. The detection reagent was prepared by mixing of Galacton Star Substrate, Emerald II solution and PathHunter buffer (supplied by the assay kit) together at 1:5:19 proportion accordingly just prior to dispensing. The plates were incubated at ambient temperature for 1 hour and then the luminescent signal was read on ViewLux plate reader (PerkinElmer, Waltham, MA).

Sequence of D(2) dopamine receptor (Homo sapiens) (P14416 whole entry, looked up): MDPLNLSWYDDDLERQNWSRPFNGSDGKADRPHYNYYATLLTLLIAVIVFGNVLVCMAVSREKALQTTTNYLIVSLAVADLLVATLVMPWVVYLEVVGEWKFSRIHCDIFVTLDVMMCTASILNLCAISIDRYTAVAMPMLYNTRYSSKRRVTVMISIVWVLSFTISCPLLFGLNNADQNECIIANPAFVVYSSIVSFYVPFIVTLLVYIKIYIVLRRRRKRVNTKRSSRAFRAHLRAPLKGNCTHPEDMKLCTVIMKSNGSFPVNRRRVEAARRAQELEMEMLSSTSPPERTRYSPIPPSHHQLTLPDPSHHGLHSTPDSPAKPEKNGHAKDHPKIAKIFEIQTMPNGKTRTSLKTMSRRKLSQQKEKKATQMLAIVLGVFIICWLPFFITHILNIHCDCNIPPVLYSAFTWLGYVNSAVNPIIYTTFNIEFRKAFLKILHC

Row | Compound | potentiation
1 | CCCC(=O)N1c2ccc(-c3csc(N)n3)cc2CC1C (stereo unspecified) | -21.2% (inactive)
2 | O=C(CCSc1ccccc1)NCCSc1ccccn1 | -0.984% (inactive)
3 | O=C(NCc1cc(F)cc(C(F)(F)F)c1)C1CCC(=O)N(C2CCCC2)C1 (stereo unspecified) | 2.66% (inactive)
4 | N/C(=N\OC(=O)c1ccc2c(c1)OCO2)c1ccc(Br)cc1 | 24.5% (inactive)
5 | Cc1ccc(Cc2c(-c3ccco3)nc3ccc(Cl)cn23)cc1 | -4.9% (inactive)
6 | CC(OC(=O)c1ccccc1NCCO)C(=O)Nc1ccnn1C(C)C (stereo unspecified) | -3.07% (inactive)
7 | Cn1ncc2c(N3CCCCC3)nc(NCCCO)nc21 | -3.76% (inactive)
8 | COc1ccc(C(C)(O)c2nc(-c3ccc(C)c(C)c3)cs2)cc1 (stereo unspecified) | -10.5% (inactive)
9 | Cc1ccccc1NC(=O)c1nn(-c2ccc(F)c(F)c2)ccc1=O | -20.8% (inactive)
10 | CC(=O)NC1=NC(=O)CS1 | -7.96% (inactive)
11 | O=c1[nH]c(=S)[nH]c(O)c1/C=C1\C=Nc2ccccc21 | -32.7% (inactive)
12 | CCOCC(=O)Nc1ncc(S(=O)(=O)c2ccc([N+](=O)[O-])cc2)s1 | 24.1% (inactive)
13 | CC12CN3CCN(CC(C3)/C1=N\NC(=O)c1ccccc1N)C2 | -0.591% (inactive)
14 | O=C1Oc2ccccc2C(=O)/C1=C/c1ccccc1O | 1.41% (inactive)
15 | N/C(=N\OC(=O)N1c2ccccc2Sc2ccccc21)c1ccc(Br)cc1 | 86.3% (active)
16 | N#C/C(=C\C1=C(N2CCOCC2)C(=C\c2ccccc2)/CC1)C(=O)Nc1ccccc1F | -1.9% (inactive)
17 | S=C(Nc1cccc(Cl)c1)Nc1ccc2cn[nH]c2c1 | 60.4% (active)
18 | CCN(CC)CCCC(C)n1c2nc(=O)[nH]c(=O)c-2nc2cc(Cl)ccc21 (stereo unspecified) | 80.2% (active)
19 | C=CCn1c2c(c3ccccc31)CCC2 | -5.75% (inactive)

Row | Compound | potentiation
20 | COc1ccc(CN2C(CC(=O)Nc3cccnc3)c3ccc(C(F)(F)F)cc3S2(=O)=O)cc1 (stereo unspecified) | -5.81% (inactive)
21 | COc1ccc(O)c(C(=O)c2cnc3onc(C(C)C)c3c2)c1 | 54.9% (active)
22 | COc1ccc(-c2nnc(SC(=O)N3c4ccccc4Sc4ccccc43)o2)cc1 | 72.5% (active)
23 | CCN(CC)S(=O)(=O)c1ccc(-c2cn3ccc(C)cc3n2)cc1 | 56% (active)
24 | CSc1ncnc2c1ncn2CCCNCc1cccs1 | 0.128% (inactive)
25 | Oc1ccc(-c2onc3ccc(Cl)cc23)cc1 | 50.4% (active)
26 | COC(=O)CSc1ccc2nnc(CCNS(=O)(=O)c3ccc(C)cc3)n2n1 | 71.3% (active)
27 | O=C(c1cccnc1)N(c1cc2sc(=O)oc2c2ccccc12)S(=O)(=O)c1ccccc1 | 61.6% (active)
28 | COc1cccc(N2CC(C(=O)NCc3n[nH]c(=O)c4ccccc34)CC2=O)c1 (stereo unspecified) | -3.09% (inactive)
29 | CC(=O)CC[C@@H](C)O[C@@H]1OC(C)[C@H](O)CC1O (stereo partly specified) | -9.1% (inactive)
30 | Cc1ccc(NC(=O)CS(=O)CC(=O)N(c2ccccc2)C(C)C(=O)NC2CCCC2)cc1 (stereo unspecified) | -14.4% (inactive)
31 | CCOC(=O)CSc1nc2ccc(C)cc2n2cnnc12 | 0.488% (inactive)
32 | N/C(=N\OC(=O)Cc1ccccc1[N+](=O)[O-])c1ccc(Br)cc1 | 18.7% (inactive)
33 | CC1=NN(c2ccc(Cl)c(C(=O)O)c2)C(=O)/C1=C/c1ccc(-c2ccccc2[N+](=O)[O-])o1 | -7.86% (inactive)
34 | Nc1ccc(-n2nncc2-c2ccco2)cc1 | -3.62% (inactive)
35 | CC(C)(C)N1C(=O)c2c(C(=O)OCc3ccccc3)[nH]c(-c3ccccc3)c2C1=O | -2.35% (inactive)
36 | N#C/C(=C\c1ccccc1C(F)(F)F)C(=O)Nc1ccccc1F | 57.7% (active)
37 | C[C@@H](NC(=O)[C@@H]1Cc2ccccc2CN1)C(=O)NC1CCCC1 | -3.01% (inactive)
38 | CCOC(=O)c1cc(-c2sc(NC(=O)c3ccccc3)nc2C)n(-c2ccc(Br)cc2)n1 | 2.35% (inactive)

Row | Compound | potentiation
39 | O=C(COc1ccc(/C=N/NC(=O)c2ccc(O)cc2)cc1)Nc1ccc([N+](=O)[O-])cc1 | -4.2% (inactive)
40 | COc1cc(C(=O)N2CCN(S(=O)(=O)c3ccc(C(C)C)cc3)CC2)ccc1OCC(=O)N1CCOCC1 | 0.615% (inactive)
41 | CN(Cc1ccccc1)C(=O)COC(=O)/C=C/c1ccc2c(c1)OCO2 | -10.6% (inactive)
42 | NC(Cc1ccc(F)cc1)c1csc(Nc2nncc3ccccc23)n1 (stereo unspecified) | 0.276% (inactive)
43 | COc1ccc(C(=O)n2nc(-c3ccc(Cl)cc3)nc2N)cc1OC | -7.87% (inactive)
44 | CC1(C)NC(=O)N(CC(=O)Nc2cc(C(F)(F)F)cc(C(F)(F)F)c2)C1=O | 1.66% (inactive)
45 | C[C@H]1CN([C@@H](C)CO)C(=O)c2cc(-c3cccc(F)c3)cnc2O[C@@H]1CN(C)S(C)(=O)=O | 7.41% (inactive)
46 | COc1cccc2oc(CCc3ccccc3)cc(=O)c12 | -6.37% (inactive)
47 | COc1cccc(N=c2oc3c(C)ncc(CO)c3cc2C(N)=O)c1 | -0.831% (inactive)
48 | CC1=C(C(=O)N(C(C)C)C(C)C)CC(CC(=O)NCCCCc2ccccc2)C(=O)N1CCC1=CCCCC1 (stereo unspecified) | -4.46% (inactive)
49 | COc1cccc(-c2cnc(OC(C)(C)C)nc2OC(C)(C)C)c1 | -5.2% (inactive)
50 | CC(C)(C)S(=O)(=O)c1ccccc1-c1noc(-c2ccccc2)c1C(N)=O | -4.58% (inactive)
51 | COc1cccc(CNC(=O)Cn2c(=O)oc3cc(S(=O)(=O)N4CCCCC4)ccc32)c1 | -3.62% (inactive)
52 | COc1ccccc1CNC(=O)c1cc(-c2cc(Cl)ccc2C)n[nH]1 | -2.11% (inactive)
53 | O=C1C=C(c2cccc(Br)c2)C[C@@H](c2ccc(F)cc2)C1 | -7.26% (inactive)
54 | COc1ccc(-c2onc3ccc(C(C)=O)cc23)cc1 | 28% (inactive)
55 | Cc1nn(C)c(C)c1S(=O)(=O)N1CCc2ccccc21 | 3.69% (inactive)
56 | COC(=O)c1cccnc1NC(=S)NC(C)C | 2.31% (inactive)
